Reference: the supplement of paper PMC6992640
± gives the standard deviation of the averaged measurements.

Test system: HCI13 (cells of an ER-positive luminal breast cancer xenograft)
Test: cell viability (% of vehicle); higher = less cytotoxic
Conditions: 10 µM; 72 h
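Further: PDX cells carrying CMV promoter-driven luciferase, viability read as total photon flux per second by IVIS imaging following D-luciferin, vehicle control 0.1% DMSO.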

Row | SMILES | cell viability
1 | Cc1nc2c([nH]1)CCN(C(=O)c1ccc(NC(=O)c3ccccc3-c3ccccc3)cc1)c1ccccc1-2.Cl [Conivaptan HCl] | 99.5 ± 17
2 | COc1nc(C)nc(Cl)c1NC1=NCCN1 [Moxonidine] | 98.9 ± 5.5
3 | CC(=O)OCC(=O)NCCCOc1cccc(CN2CCCCC2)c1.Cl [Roxatidine Acetate HCl] | 141 ± 22
4 | Clc1ccc2c(c1)C(N1CCNCC1)=Nc1ccccc1O2 [Amoxapine] | 88 ± 2.5
5 | CCCNS(=O)(=O)Nc1ncnc(OCCOc2ncc(Br)cn2)c1-c1ccc(Br)cc1 [Macitentan] | 51.7 ± 28
6 | OCC(O)C(O)C(O)CO (stereo unspecified) [Xylitol] | 97 ± 3.2
7 | CCCc1ncc(C[n+]2ccccc2C)c(N)n1.Cl.[Cl-] [Amprolium HCl] | 128 ± 7
8 | Cc1c(O)c(=O)ccn1C [Deferiprone] | 93 ± 5.8
9 | NC(=O)N1c2ccccc2CC(=O)c2ccccc21 [Oxcarbazepine] | 104 ± 15
10 | CCC(C)C(=O)OC1CCC=C2C=CC(C)C(CCC3CC(O)CC(=O)O3)C21 (stereo unspecified) [Mevastatin] | 92.7 ± 24
11 | CC(=O)OC1(C(C)=O)CCC2C3CC(C)C4=CC(=O)CCC4(C)C3CCC21C (stereo unspecified) [Medroxyprogesterone acetate] | 152 ± 16
12 | CNC(C)C1CCC(N)C(OC2C(N)CC(N)C(OC3OCC(C)(O)C(NC)C3O)C2O)O1.O=S(=O)(O)O (stereo unspecified) [Gentamycin Sulfate] | 94.4 ± 9.3
13 | COc1ccc(CC2c3cc(OC)c(OC)cc3CC[N+]2(C)CCC(=O)OCCCCCOC(=O)CC[N+]2(C)CCc3cc(OC)c(OC)cc3C2Cc2ccc(OC)c(OC)c2)cc1OC.O=S(=O)([O-])c1ccccc1.O=S(=O)([O-])c1ccccc1 (stereo unspecified) [Cisatracurium Besylate] | 80.4 ± 3.9
14 | NCCCCCC(=O)O [(6-)ε-Aminocaproic acid] | 104 ± 5
15 | CC12CCC3=C4CCC(=O)C=C4CCC3C1CCC2(O)CC#N (stereo unspecified) [Dienogest] | 170 ± 3.3
16 | COC(=O)Nc1nc2ccc(S(=O)c3ccccc3)cc2[nH]1 (stereo unspecified) [Oxfendazole] | 179 ± 34
17 | Cc1cn(C2CC(N=[N+]=[N-])C(CO)O2)c(=O)[nH]c1=O (stereo unspecified) [Zidovudine] | 124 ± 7.2
18 | CCN(CCO)CCCC(C)Nc1ccnc2cc(Cl)ccc12.O=S(=O)(O)O (stereo unspecified) [Hydroxychloroquine Sulfate] | 84.4 ± 8.1
19 | CC1(C)SC2C(NC(=O)C(N)c3ccccc3)C(=O)N2C1C(=O)[O-].[Na+] (stereo unspecified) [Ampicillin] | 86.7 ± 9.1
20 | CC(O)(P(=O)(O)O)P(=O)(O)O [Etidronate] | 107.1 ± 0.89
21 | CCCNC(C)C(=O)Nc1ccccc1C.Cl (stereo unspecified) [Prilocaine hydrochloride] | 83.1 ± 5.5
22 | CN(C)CCC=C1c2ccccc2CCc2ccccc21.Cl [Amitriptyline HCl] | 105 ± 9.9
23 | CN1CCC(=C2c3ccccc3CC(=O)c3sccc32)CC1.O=C(O)C=CC(=O)O [Ketotifen Fumarate] | 135 ± 13
24 | CCOc1ccc2ccccc2c1C(=O)NC1C(=O)N2C1SC(C)(C)C2C(=O)[O-].O.[Na+] (stereo unspecified) [Nafcillin Sodium] | 117 ± 9.9
25 | Nc1ccc(S(=O)(=O)c2ccc(N)cc2)cc1 [Dapsone] | 118 ± 22
26 | Nc1nc(=O)c2ncn(COC(CO)CO)c2[nH]1 [Ganciclovir] | 112 ± 17
27 | FC(F)(F)c1ccc(C=Cc2nc(COc3ccc(CCCCn4ccnn4)cc3)co2)cc1 [Mubritinib (TAK 165)] | 65.54 ± 0.49

Test system: HCI16 (cells of a triple-negative basal-like breast cancer xenograft)
Test: as above
Conditions: 10 µM; 72 h

Row | SMILES | cell viability
28 | C=CC[C@@H]1/C=C(\C)C[C@H](C)C[C@H](OC)[C@H]2O[C@@](O)(C(=O)C(=O)N3CCCC[C@H]3C(=O)O[C@H](/C(C)=C/[C@@H]3CC[C@@H](O)[C@H](OC)C3)[C@H](C)[C@@H](O)CC1=O)[C@H](C)C[C@@H]2OC [Tacrolimus (FK506)] | 92
29 | O=C1CCC(N2C(=O)c3ccccc3C2=O)C(=O)N1 (stereo unspecified) [Thalidomide] | 114
30 | COc1cc2nc(N3CCN(C(=O)c4ccco4)CC3)nc(N)c2cc1OC.Cl [Prazosin HCl] | 156
31 | Oc1ccc(OC2CCCCO2)cc1 (stereo unspecified) [Deoxyarbutin] | 145
32 | COc1ccccc1N1CCN(CCCNc2cc(=O)n(C)c(=O)n2C)CC1.Cl [Urapidil HCl] | 105
33 | O=C(O)CCC(=O)O.O=C(OC1CN2CCC1CC2)N1CCc2ccccc2C1c1ccccc1 (stereo unspecified) [Solifenacin succinate] | 104
34 | COc1ccc(O)cc1 [Mequinol] | 118
35 | CCC(CO)NCCNC(CC)CO.Cl.Cl (stereo unspecified) [Ethambutol HCl] | 102
36 | CC(NC(=O)C(O)C(C)C)C(=O)NC1C(=O)N(C)CCc2ccccc21 (stereo unspecified) | 180
37 | CC12CCC3c4ccc(OC(=O)c5ccccc5)cc4CCC3C1CCC2O (stereo unspecified) [Estradiol Benzoate] | 126
38 | CC(CN1CC(=O)NC(=O)C1)N1CC(=O)NC(=O)C1.Cl (stereo unspecified) [Dexrazoxane HCl (ICRF-187, ADR-529)] | 84.2
39 | CCC1OC(=O)C(C)C(OC2CC(C)(OC)C(O)C(C)O2)C(C)C(OC2OC(C)CC(N(C)C)C2O)C(C)(O)CC(C)C2NC(COCCOC)OC(C2C)C1(C)O (stereo unspecified) [Dirithromycin] | 103
40 | Cc1nc2c([nH]1)CCN(C(=O)c1ccc(NC(=O)c3ccccc3-c3ccccc3)cc1)c1ccccc1-2.Cl [Conivaptan HCl] | 106
41 | COc1nc(C)nc(Cl)c1NC1=NCCN1 [Moxonidine] | 95.3
42 | CC(=O)OCC(=O)NCCCOc1cccc(CN2CCCCC2)c1.Cl [Roxatidine Acetate HCl] | 131
43 | Clc1ccc2c(c1)C(N1CCNCC1)=Nc1ccccc1O2 [Amoxapine] | 94.9
44 | CCCNS(=O)(=O)Nc1ncnc(OCCOc2ncc(Br)cn2)c1-c1ccc(Br)cc1 [Macitentan] | 91.8
45 | OCC(O)C(O)C(O)CO (stereo unspecified) [Xylitol] | 101
46 | CCCc1ncc(C[n+]2ccccc2C)c(N)n1.Cl.[Cl-] [Amprolium HCl] | 145
47 | Cc1c(O)c(=O)ccn1C [Deferiprone] | 102

Row | SMILES | cell viability
48 | NC(=O)N1c2ccccc2CC(=O)c2ccccc21 [Oxcarbazepine] | 124
49 | CCC(C)C(=O)OC1CCC=C2C=CC(C)C(CCC3CC(O)CC(=O)O3)C21 (stereo unspecified) [Mevastatin] | 132
50 | CC(=O)OC1(C(C)=O)CCC2C3CC(C)C4=CC(=O)CCC4(C)C3CCC21C (stereo unspecified) [Medroxyprogesterone acetate] | 177
51 | CNC(C)C1CCC(N)C(OC2C(N)CC(N)C(OC3OCC(C)(O)C(NC)C3O)C2O)O1.O=S(=O)(O)O (stereo unspecified) [Gentamycin Sulfate] | 97
52 | COc1ccc(CC2c3cc(OC)c(OC)cc3CC[N+]2(C)CCC(=O)OCCCCCOC(=O)CC[N+]2(C)CCc3cc(OC)c(OC)cc3C2Cc2ccc(OC)c(OC)c2)cc1OC.O=S(=O)([O-])c1ccccc1.O=S(=O)([O-])c1ccccc1 (stereo unspecified) [Cisatracurium Besylate] | 129
53 | NCCCCCC(=O)O [(6-)ε-Aminocaproic acid] | 101
54 | CC12CCC3=C4CCC(=O)C=C4CCC3C1CCC2(O)CC#N (stereo unspecified) [Dienogest] | 164
55 | COC(=O)Nc1nc2ccc(S(=O)c3ccccc3)cc2[nH]1 (stereo unspecified) [Oxfendazole] | 147
56 | Cc1cn(C2CC(N=[N+]=[N-])C(CO)O2)c(=O)[nH]c1=O (stereo unspecified) [Zidovudine] | 143
57 | CCN(CCO)CCCC(C)Nc1ccnc2cc(Cl)ccc12.O=S(=O)(O)O (stereo unspecified) [Hydroxychloroquine Sulfate] | 86.5
58 | CC1(C)SC2C(NC(=O)C(N)c3ccccc3)C(=O)N2C1C(=O)[O-].[Na+] (stereo unspecified) [Ampicillin] | 78.9
59 | CC(O)(P(=O)(O)O)P(=O)(O)O [Etidronate] | 92.3
60 | CCCNC(C)C(=O)Nc1ccccc1C.Cl (stereo unspecified) [Prilocaine hydrochloride] | 122
61 | CN(C)CCC=C1c2ccccc2CCc2ccccc21.Cl [Amitriptyline HCl] | 135
62 | CN1CCC(=C2c3ccccc3CC(=O)c3sccc32)CC1.O=C(O)C=CC(=O)O [Ketotifen Fumarate] | 173
63 | CCOc1ccc2ccccc2c1C(=O)NC1C(=O)N2C1SC(C)(C)C2C(=O)[O-].O.[Na+] (stereo unspecified) [Nafcillin Sodium] | 105
64 | Nc1ccc(S(=O)(=O)c2ccc(N)cc2)cc1 [Dapsone] | 158
65 | Nc1nc(=O)c2ncn(COC(CO)CO)c2[nH]1 [Ganciclovir] | 126
66 | FC(F)(F)c1ccc(C=Cc2nc(COc3ccc(CCCCn4ccnn4)cc3)co2)cc1 [Mubritinib (TAK 165)] | 124
